# Test results as given in the supplement of paper PMC8728848.
# About 410 targets per protein were measured; listed, in parts, are those with the strongest signals and a random draw of the rest.
# Experiments:
# Assay in all cases: glycan array binding signal (z-score within array); higher = stronger binding
# Details in all cases: glycan notation: IUPAC condensed, linker removed
# [1] = target: Fuc(a1-2)Gal(b1-3)GlcNAc(b1-2)Man(a1-3)[Fuc(a1-2)Gal(b1-3)GlcNAc(b1-2)Man(a1-6)]Man(b1-4)GlcNAc(b1-4)GlcNAc
# In short: (§1)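 The Consortium for Functional Glycomics database supplied 3228 glycan arrays, of which those lacking an available protein sequence were dropped. The binding signal, a within-array Z-score, was averaged across arrays of the same protein sequence and across linkers. Negative scores can be read as non-binding.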
# [2] = target: Fuc(a1-2)Gal(b1-4)Fuc(a1-3)]GlcNAc(b1-2)Man(a1-3)[Fuc(a1-2)Gal(b1-4)[Fuc(a1-3)]GlcNAc(b1-2)Man(a1-6)]Man(b1-4)GlcNAc(b1-4)GlcNAc
# In short: as §1
# Fuc(a1-2)Gal(b1-4)GlcNAc = target: Fuc(a1-2)Gal(b1-4)GlcNAc
# In short: as §1
# [3] = target: Fuc(a1-2)Gal(b1-4)GlcNAc(b1-2)Man(a1-3)[Fuc(a1-2)Gal(b1-4)GlcNAc(b1-2)Man(a1-6)]Man(b1-4)GlcNAc(b1-4)[Fuc(a1-6)]GlcNAc
# In short: as §1
# [4] = target: Fuc(a1-2)Gal(b1-4)GlcNAc(b1-3)Gal(b1-4)GlcNAc(b1-2)Man(a1-3)[Fuc(a1-2)Gal(b1-4)GlcNAc(b1-3)Gal(b1-4)GlcNAc(b1-2)Man(a1-6)]Man(b1-4)GlcNAc(b1-4)GlcNAc
# In short: as §1
# [5] = target: Fuc(a1-2)[Gal(a1-3)]Gal(b1-3)GlcNAc(b1-2)Man(a1-3)[Fuc(a1-2)[Gal(a1-3)]Gal(b1-3)GlcNAc(b1-2)Man(a1-6)]Man(b1-4)GlcNAc(b1-4)GlcNAc
# In short: as §1
# [6] = target: Fuc(a1-2)[Gal(a1-3)]Gal(b1-3)GlcNAc(b1-6)GalNAc
# In short: as §1
# [7] = target: Fuc(a1-2)[Gal(a1-3)]Gal(b1-4)Glc
# In short: as §1
# [8] = target: Fuc(a1-2)[GalNAc(a1-3)]Gal(b1-4)GlcNAc(b1-2)Man(a1-3)[Fuc(a1-2)[GalNAc(a1-3)]Gal(b1-4)GlcNAc(b1-2)Man(a1-6)]Man(b1-4)GlcNAc(b1-4)[Fuc(a1-6)]GlcNAc
# In short: as §1
# [9] = target: Fuc(a1-2)[GalNAc(a1-3)]Gal(b1-4)GlcNAc(b1-3)GalNAc
# In short: as §1
# [10] = target: Fuc(a1-2)[GalNAc(b1-3)]Gal
# In short: as §1
# [11] = target: Fuc(a1-3)[Gal(b1-4)]GlcNAc(b1-2)Man(a1-3)[Fuc(a1-3)[Gal(b1-4)]GlcNAc(b1-2)Man(a1-6)]Man(b1-4)GlcNAc(b1-4)[Fuc(a1-6)]GlcNAc
# In short: as §1
# [12] = target: Fuc(a1-3)[Gal3S(b1-4)]Glc
# In short: as §1
# [13] = target: Gal(a1-3)Gal(b1-3)GlcNAc(b1-2)Man(a1-3)[Gal(a1-3)Gal(b1-3)GlcNAc(b1-2)Man(a1-6)]Man(b1-4)GlcNAc(b1-4)GlcNAc
# In short: as §1
# [14] = target: Gal(a1-4)Gal(b1-3)GlcNAc(b1-2)Man(a1-3)[Gal(a1-4)Gal(b1-3)GlcNAc(b1-2)Man(a1-6)]Man(b1-4)GlcNAc(b1-4)GlcNAc
# In short: as §1
# [15] = target: Gal(b1-3)GalNAc(a1-3)[Fuc(a1-2)]Gal(b1-4)GlcNAc
# In short: as §1
# [16] = target: Gal(b1-3)GlcNAc(b1-3)Gal(b1-4)GlcNAc(b1-2)Man(a1-3)[Gal(b1-3)GlcNAc(b1-3)Gal(b1-4)GlcNAc(b1-2)Man(a1-6)]Man(b1-4)GlcNAc(b1-4)GlcNAc
# In short: as §1
# [17] = target: Gal(b1-3)GlcNAc(b1-3)Gal(b1-4)GlcNAc(b1-6)[Gal(b1-3)GlcNAc(b1-3)]Gal(b1-4)Glc
# In short: as §1
# [18] = target: Gal(b1-3)GlcNAc(b1-6)GalNAc
# In short: as §1
# [19] = target: Gal(b1-3)[Fuc(a1-4)]GlcNAc
# In short: as §1
# Gal(b1-4)Glc6S = target: Gal(b1-4)Glc6S
# In short: as §1
# [20] = target: Gal(b1-4)GlcNAc(b1-2)Man(a1-3)Man(b1-4)GlcNAc(b1-4)GlcNAc
# In short: as §1
binder,measurement,setting,value
"InvD YPIII (Yersinia pseudotuberculosis), B1JSC0 (protein) MIKYFSFFKKPEPIVGILPNRQSHHILPTHIRRVAWGTLLLQLFIPLSVSFSPAIAAMKASKADTMVSYSSTEPYVLGSGETVAMVAKKYGITVDELKKINIYRTFSRPFTALTTGDEIDIPRKASPFSVDNNKDNRLSVENTLAGHAVAGATALSNGDVAKSGERMVRSAASNEFNNSAQQWLSQFGTARVQLNINDDFHLDGSAADVLIPLYDNEKSILFTQLGARNKDSRNTVNMGAGVRTFQGNWMYGANTFFDNDLTGKNRRIGVGAEAWTDYLKLSANNYFGITDWHQSRDFIDYNERPANGYDLRAEAYLPSYPQLGGKAMYEKYRGDDVALFGKDNRQKNPHAITAGVNYTPIPLVTIGAEHRAGKGGQNDSNINFQLNYRLGETWQSHIDPSAVAASRTLAGSRYDLVERNNHIVLDYQKQNLVRLSLPDSLAGDPFSQLSVTAQVTATHGLERIDWQSAELMAAGGVLKQTSKNGLEITLPEYQMNRTGGNSYILNAIAYDTQGNASSQASMLITVNAQKINIANSTLVAVPINIEANNSDTSVVTLTLKDDNNIPVTGQDVTFLSPLGTLSAMTDSGNGVYTATLTAGTVSGTTAVSSNINGSALDMTPATVTLNGNSGELSITHSMLVAAPVNIEANGSDTSVVTLTLRDSNNNPVTGQTVTFAGTLGTLGAVTEGSSGVYTATLTAGIMVGTSSITASVNSTALGVTPATVTLNGDSGNLSTTNSTLVAAPVNIEANSSDTSVVTLTLRDNNNNPVTGQTVVFTSTLGTLGNVTEQASGVYTATLTAGTVSGVASLSVSVGGNALGVTPATVTLNGDSGNLSTTNSTLVAAPVNIEANSSDTSVVTLTLRDNNNNPVTGQTVNFAGTLGTLGTVSEGSSGVYTTTLTAGTVAGVASLSVNVGGNALGVTPATVTLNGNSGNLSATNSTLVAAPVNIEANSSDTSVVTLTLRDNNNNPVTGQTVAFTSTLGTLGNVTEQASGVYTATLTAGTVSGVASLSVSVNSNALGVTPATVTLNGDSGNLSTTNSTLVAAPVNIEANSSDTSVVTLTLRDNNNNPVTGQTVAFTSTLGTLGNVTEQASGLYTATLTAGTVSGVASLSVNVGGNALGVTPATVTLNGDSGNLSATNSTLVAAPVNIEANSSDTSVVTLTLRDNNNNPVTGQTVAFTSTLGTLGNVTEQASGLYTATLTAGTVSGVASLSVNVGGTALGVTPATVTLNGDSGNLSTTNSTLVAAPVNIEANSSDTSVVTLTLRDNNNNPVTGQTVAFTSTLGTLGNVTEQASGLYTATLTAGTVSGVASLSVSVNSTALGVTPATVTLNGDSGNLSTTNSTLVAAPVNIEANSSDTSVVTLTLRDNNNNPVTGQTVAFTSTLGTLGNVTEQASGVYTATLTAGTVAGVASLSVNVGGNALGVTPATVTLNGDSGNLSTTNSTLVAAPVNIEANSSDTSVVTLTLRDNNNNPVTGQTVAFTSTLGTLGNVTEQASGVYTATLTAGTVSGVASLSVSVGSSALGVTPATVTLNGDSGNLSTTNSTLVAAPVNIEANNSDTSVVTLTLRDNNNNPVTGQTVAFTSTLGTLGNVTEQASGVYTATLTAGTVSGVASLSVSVNSNALGVTPATVTLNGDSGNLSTTNSTLVAAPVNIEANSSDTSVVTLTLRDNNNNPVTGQTVVFTSTLGTLGNVTEQASGLYTATLTAGTVSGVASLSVSVGGNALGVTGNITLAPGALDAARSILAVNKPSINADDRIGSTITFTAQDAQGNAITGLDIAFMTDLENSQIMTLVDHNDGTYTANINGTQTGIANIAVQSSGATIAGLAATMVTITPGAWNTTQATPVMTVALPITTCQSSSGVYKRYYIGIVTHELYDNYGNEISGILTYNLGAGRYTTVTSQNSSVSGSNGLTRRSNSPVSHFILTSDAYTSQAACYAERIANVNVTITVTAITDDFKTSAVNKVFILGTGSN",glycan array binding signal (z-score),[1],0.001
same,glycan array binding signal (z-score),[2],1.36
same,glycan array binding signal (z-score),Fuc(a1-2)Gal(b1-4)GlcNAc,-0.154
same,glycan array binding signal (z-score),[3],0.037
same,glycan array binding signal (z-score),[4],-0.232
same,glycan array binding signal (z-score),[5],-0.164
same,glycan array binding signal (z-score),[6],0.218
same,glycan array binding signal (z-score),[7],-0.359
same,glycan array binding signal (z-score),[8],0.113
same,glycan array binding signal (z-score),[9],-0.306
same,glycan array binding signal (z-score),[10],0.063
same,glycan array binding signal (z-score),[11],-0.147
same,glycan array binding signal (z-score),[12],-0.259
same,glycan array binding signal (z-score),[13],0.213
same,glycan array binding signal (z-score),[14],0.015
same,glycan array binding signal (z-score),[15],-0.102
same,glycan array binding signal (z-score),[16],-0.358
same,glycan array binding signal (z-score),[17],-0.192
same,glycan array binding signal (z-score),[18],-0.16
same,glycan array binding signal (z-score),[19],-0.119
same,glycan array binding signal (z-score),Gal(b1-4)Glc6S,-0.213
same,glycan array binding signal (z-score),[20],-0.355
